FMDV inh: blocks foot and mouth disease virus; 410,000 compounds, 1.2% hits; FMDV antiviral cell-based qHTS; Potency, µM (top dose mostly 57.9 µM), for inactives: at the highest dose activity change, negative = inhibition, usual class: inhibitors; calls by dose curve; tested in HEK293T cells; further: read-out not given here; potency means the concentration at half of the fitted maximal effect; nearly all actives have a fitted effect of over 45% in size
HCMV inh: inhibitors of human cytomegalovirus; HFF cells, HCMV-luciferase reporter, 72 h; active compounds read low; activity change, negative = inhibition, % at 57.5 µM; 410,000 compounds, 4.5% hits; in the data active means activity change below about -60%; inconclusive means no clear call, values can overlap the other calls; inactive means above about -39%
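Steps: HFFs plated, 16 h 37C; compounds added; HCMV-luciferase added to MOI 1 PFU/cell; 72 h 37C; OneGlo reagent, 5 min room temperature; luminescence read, normalized to controls.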
LASV entry inh: inhibitors of Lassa virus binding or cell entry; Lassa virus pseudotype entry inhibition, cell reporter; Potency, µM (top dose mostly 37.9 µM), inactives show at the top dose activity change, negative = inhibition, most hits filed as inhibitors; 300,000 compounds, 1.2% hits; calls by dose curve; tested in HEK293 cells; further: potency means the concentration at half of the fitted maximal effect; nearly all actives have a fitted effect of over 50% in size
HCV inh: blocks hepatitis C virus. 340,000 compounds, 3.4% hits. Huh7.5.1 HCVcc-Cre infection, luciferase reporter, 44 h. Potency, µM (highest dose often 41.8 µM), for the others: at the highest dose activity change, negative = inhibition, most hits filed as inhibitors. AID 651820; active means well fitted inhibition curve with a large enough effect; inconclusive means small, poorly fitted or top-dose-only effect, or another doubt; inactive means no such curve, though single readings can be large or run the other way; further: potency means the concentration at half of the fitted maximal effect
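A cell-based infection assay in which seeded cells (1,000 per well) receive test compound after 4 h, are inoculated with HCVcc-Cre at approximately 0.5 moi, and are incubated 44 h before luminescence detection.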
Marburg entry inh: inhibitors of Marburg virus binding or cell entry; Marburg virus pseudotyped entry inhibition, cell reporter; Potency, µM (doses to about 37.8 µM), without a hit: at the highest dose activity change, negative = inhibition, actives largely listed as inhibitors; 300,000 compounds, 1.8% hits; AID 540276; calls by dose curve; tested in HEK293 cells; further: potency means the concentration at half of the fitted maximal effect
Starred values were filed as active, the others as inactive; ? = inconclusive; · = no result shown; [ ] = remark or other dose. Most compounds without a hit are left out; they make up all but 7.9% or so of the library. On the % scale 0 is the no-effect control and ±100 the full control effect.

SMILES	FMDV inh	HCMV inh	LASV entry inh	HCV inh	Marburg entry inh
Cc1ccc(-c2n[nH]c3c2C(c2ccccc2Cl)N(c2ccc(C(=O)O)cc2)C3=O)cc1 (stereo not given)	?	-24.1	-28.2%[46.1 µM]	·	-22.2%[46.1 µM]
CC(C)(C)c1ccc(NC(=O)Nc2ccc(F)cc2)cc1	-36.9%	51.8	?	10µM*	?
O=C(N/N=C/c1cccs1)c1ccccn1	21.3%	113.6	-3.3%	2.4%	15.4%
C[S+](=O)([O-])c1sc(C(=O)NC(=S)NC2CCC(OC(F)(F)F)CC2)c2c1C=CCC2 (stereo not given)	·	·	·	·	-2.0%[46.1 µM]
O=C1COc2ccc(S(=O)(=O)N3CCN(c4cccc(C(F)(F)F)c4)CC3)cc2N1	-6.4%	0.0	?	?	-27.5%[46.1 µM]
Cc1nc(C)c(-c2csc(Nc3ccccn3)n2)s1	-23.8%	-20.4	·	8.91µM*	·
CCC(CC)C(=O)Nc1ccc(Sc2ccc([N+](=O)[O-])cc2)cc1	?	-96.3*	10.0%	?	-14.4%
CC1Sc2ccc(S(=O)(=O)CCC(=O)N3CCN(c4ccccc4)CC3)cc2NC1=O (stereo not given)	?	?	?	?	-8.2%[46.1 µM]
CCCSc1ncc(Cl)c(C(=O)N2CCN(c3ccc(OC)cc3)CC2)n1	-4.7%	-35.6	-1.6%[46.1 µM]	·	21.9%[46.1 µM]
CCc1ccc(NC(=O)CSc2nc(=O)n(CCN(C)C)c3c2CCCC3)cc1	35.0%	-19.4	?	?	12.6µM*
CN=C1CC(SC)=C1c1ccc(C)cc1	31.6µM*	-19.1	?	11.5%	-23.1%
Cn1c(=O)c(/C=C/c2ccccc2)nc2ccccc21	-9.9%	229.8	-16.4%	6.4%	?
CCOC(=O)Cn1c(C)cc(=O)c2ccccc21	?	-4.9	10.9%	5.0%	0.0%
CCN(CC)CCn1c(NCc2ccc(OC)cc2)nc2ccccc21	-20.1%	-100.3*	-22.4%	?	?
COc1ccc(C(=O)NCc2nnc(SC)n2-c2ccccc2C)c(OC)c1OC	-17.7%	·	·	·	·
Cc1ccc(Cl)cc1NC(=O)CN1C(=O)COc2ccc(S(=O)(=O)N3CCOCC3)cc21	8.2%	-2.3	23.5%[46.1 µM]	17.5%	·
CCCCCCn1c([C@H](C)O)nc2ccccc21	·	·	·	·	-12.5%
O=C(CN1C(=O)S/C(=C\c2ccccc2F)C1=O)NC1CCS(=O)(=O)C1 (stereo not given)	-13.4%	-61.9*	18.3%[46.1 µM]	18.8%	3.3%[46.1 µM]
COc1cccc(Cn2c(=O)n(-c3ccccc3C)c(=O)c3c2c2cc(C)ccc2n3C)c1	-23.9%	-68.2*	?	·	·
O=C(Cn1c(=O)nc(-c2ccccc2)c2cc(Cl)ccc21)NCCc1ccc(Cl)cc1	?	-20.1	0.7%[46.1 µM]	·	-0.8%[46.1 µM]
COc1ccc(C(NC(=O)c2cc(OC)ccc2OC)c2ccccc2)cc1 (stereo not given)	0.0%	38.6	?	?	?
O=C(NCc1nnc(SCc2ccc(F)cc2)n1-c1ccccc1)C12CC3CC(CC(C3)C1)C2	39.8µM*	45.7	?	-26.8%	?
CC(=O)N[C@@H](Cc1c[nH]c2ccccc12)C(=O)NCCc1ccc(S(N)(=O)=O)cc1	-0.2%	42.9	?	31.3%	-13.8%
S=C(Nc1cc(Cl)ccc1Oc1ccccc1)N1CCN(c2ccccn2)CC1	-5.2%	-77.7*	?	11.2µM*	?
C=C1C(=O)O[C@H]2[C@H]1[C@@H](O)CC(=C)[C@@H]1CC(=O)[C@@H](C)[C@H]21	22.4µM*	·	?	?	?
SMILES	FMDV inh	HCMV inh	LASV entry inh	HCV inh	Marburg entry inh
C[C@H](CO)N1C[C@H](C)[C@H](CN(C)C(=O)Nc2ccc(-c3cccs3)cc2)OCc2cnnn2CCCC1=O	-15.1%	-60.7*	·	·	·
CCOC(=O)c1ccc(NC(=O)CCC(=O)N2Cc3ccccc3Oc3ncccc32)cc1	-26.5%	-16.0	-24.1%[46.1 µM]	·	·
COC(=O)[C@]12CCCCC=C1N(CCC1=CCCCC1)C(=O)[C@H](CC(=O)NCCC(C)C)C2	18.1%	?	·	·	·
Cc1cccc2cc(CN(Cc3cccs3)S(=O)(=O)c3ccc4c(c3)OCCO4)c(=O)[nH]c12	-4.8%	-83.9*	?	?	-27.0%
N#C/C(=C/c1cn(-c2ccccc2)nc1-c1cccc(OCc2ccc(F)cc2)c1)C(=O)NCCCn1ccnc1	-7.1%	13.0	?	5.62µM*	?
COc1ccc(NC(=O)c2c(NC(=O)CNCC(C)C)sc3c2CCC3)c(OC)c1	-30.0%	-4.5	?	10µM*	?
COc1ccc(O)c(C(=O)c2cnn(S(=O)(=O)c3ccc(C)cc3)c2)c1	8.6%	-73.9*	·	-5.5%	·
COc1cc(/C=C(\C#N)c2nc3ccccc3[nH]2)cc(OC)c1O	3.8%	-25.9	2.1%[46.1 µM]	?	-20.2%[46.1 µM]
COc1ccc(/C=C2\C(=O)N(c3c(Cl)cc(Cl)cc3Cl)N=C2NC(=O)c2cccc([N+](=O)[O-])c2)cc1	11.2µM*	·	23.0%	-22.6%	-0.5%
CCOC(=O)c1ccc(NC(=O)C2(c3ccc(OC)cc3)CCCC2)cc1	?	-29.8	11.2µM*	-14.9%	?
COc1ccc(Cn2c(=O)c3ccccc3n3c(-c4cccc(OC)c4OC)nnc23)cc1	-15.0%	-89.2*	-2.4%[46.1 µM]	·	1.6%[46.1 µM]
NC(=S)N/N=C/c1ccc(-c2ccccc2)o1	0.0%	6.2	·	-20.2%	·
CN(C)c1ccc(NC(=O)Cn2nnc3sc4c(c3c2=O)CCC(C(C)(C)C)C4)cc1 (stereo not given)	-0.5%	-3.3	?	·	-2.4%[46.1 µM]
COc1cc2nc(CN3CCN(S(=O)(=O)c4ccccc4)CC3)[nH]c(=O)c2cc1OC	-10.0%	?	-1.6%	13.2%	0.3%
COc1ccc(-c2nn(-c3ccccc3)cc2C(=O)Nc2cccc(S(=O)(=O)NC3=NCCC3)c2)cc1	28.8%	-11.1	·	11.2µM*	·
CCN(CC)CCOC(=O)c1ccc(NC(=O)C(C)NC(=O)C23CC4CC(CC(C4)C2)C3)cc1 (stereo not given)	6.9%	-63.6*	-4.1%	25.0%	-13.8%
Cc1ccc(/C=N/NC(=O)c2cc(-c3ccc(C)o3)[nH]n2)cc1	-7.3%	14.0	?	?	?
CCOc1ncccc1C(=O)Nc1cc(C(F)(F)F)ccc1N1CCOCC1	-17.4%	-67.2*	·	-26.6%	·
COC(=O)Nc1nc2ccc(SC(C)C)cc2[nH]1	44.9%	-81.7*	·	?	·
CCCN1CCC(=O)N(CCN=[N+]=[N-])CC1	-14.3%	114.4	·	39.6%	·
COc1ccc(CNn2c(-c3cccs3)nc3ccccc3c2=O)cc1OC	?	-69.8*	?	?	?
CC(C)(C)c1ccc(OCCC(=O)Nc2cccc(S(=O)(=O)NC3=NCCCCC3)c2)cc1	?	-60.2*	10µM*	14.1µM*	?

Screening results: PubChem, National Center for Advancing Translational Sciences (NCATS)
